Test results as given in PubChem BioAssay (NCI).
This is part of a sample that, as a whole, favours compounds with a hit. Of some 83,000 tested, about 20% had one in any assay.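 The test compound was applied at a single concentration to cells in 96-well plates for 48 hours, and percent growth was recorded.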 Calls of active or inactive are those of the source. How the source made its calls: active means growth percent below 10; inactive means the rest.

Columns and labels:
Test in all cases: NCI-60 one-dose screen, 48 h (100 = growth as untreated, 0 = no growth, -100 = all killed)
Conditions in all cases: 10 µM unless noted
DU-145 prostate = test system: DU-145 prostate
K-562 leukemia = test system: K-562 leukemia
MALME-3M melanoma = test system: MALME-3M melanoma
MDA-MB-231 breast = test system: MDA-MB-231 breast
SF-268 CNS = test system: SF-268 CNS
SF-295 CNS = test system: SF-295 CNS
SF-539 CNS = test system: SF-539 CNS
UACC-257 melanoma = test system: UACC-257 melanoma
HCT-15 colon = test system: HCT-15 colon
HT29 colon = test system: HT29 colon
SNB-75 CNS = test system: SNB-75 CNS
SNB-19 CNS = test system: SNB-19 CNS
U251 CNS = test system: U251 CNS
PC-3 prostate = test system: PC-3 prostate
UACC-62 melanoma = test system: UACC-62 melanoma
SK-MEL-28 melanoma = test system: SK-MEL-28 melanoma
RXF 393 renal = test system: RXF 393 renal
M14 melanoma = test system: M14 melanoma
SK-MEL-5 melanoma = test system: SK-MEL-5 melanoma
LOX IMVI melanoma = test system: LOX IMVI melanoma

Measured: growth

CCCCOc1nc2ccc(Cl)cc2cc1/C=C/C(=O)/C=C1/CC(c2cc3cc(Cl)ccc3nc2OCCCC)Nc2ccccc2N1 (stereo not drawn)
inactive: DU-145 prostate 103% | K-562 leukemia 91.7% | MALME-3M melanoma 79.4% | MDA-MB-231 breast 81% | SF-268 CNS 97.9% | SF-295 CNS 96.2% | SF-539 CNS 91.9% | UACC-257 melanoma 100% | HCT-15 colon 94.1% | HT29 colon 101% | SNB-75 CNS 86.2% | SNB-19 CNS 99.1% | U251 CNS 96.4% | PC-3 prostate 91.6% | UACC-62 melanoma 89.1% | SK-MEL-28 melanoma 105%

COc1ccc(CN2C(=O)/C(=C\c3cc(OC)c(OC)c(OC)c3)c3ccccc32)cc1
active: DU-145 prostate 9.87% | K-562 leukemia 5.28% | MDA-MB-231 breast 5.55% | RXF 393 renal -69.6% | SF-295 CNS -46% | SF-539 CNS -84.9% | UACC-257 melanoma -9.5% | M14 melanoma -32% | HCT-15 colon -55.8% | HT29 colon 0.194% | SNB-75 CNS 8.57% | U251 CNS -73.6% | SK-MEL-5 melanoma -25.1% | UACC-62 melanoma -8.88% | LOX IMVI melanoma -76% | SK-MEL-28 melanoma -34.9%
inactive: SF-268 CNS 10.4% | SNB-19 CNS 60.3% | PC-3 prostate 10.9%

C=CC(=O)N[C@@H](Cc1ccc(-c2cc(Cl)cc(Cl)c2)cc1)[C@@H](O)[C@H](O)C(=O)O
inactive: DU-145 prostate 109% | K-562 leukemia 101% | MALME-3M melanoma 96.6% | MDA-MB-231 breast 104% | SF-268 CNS 101% | SF-295 CNS 100% | SF-539 CNS 94.9% | M14 melanoma 99.4% | HCT-15 colon 104% | HT29 colon 87.9% | SNB-75 CNS 104% | SNB-19 CNS 98.1% | U251 CNS 92.1% | PC-3 prostate 89.4% | SK-MEL-5 melanoma 99.3% | UACC-62 melanoma 89.3% | LOX IMVI melanoma 98.4% | SK-MEL-28 melanoma 107%

Cn1cc(-c2ccc3nc(-c4ccc(CC(=O)Nc5cc(C(C)(C)C)no5)cc4)cnc3c2)cn1
inactive: DU-145 prostate 22.6% [30 µM] | SF-268 CNS 27.4% [30 µM] | SF-295 CNS 23.2% [30 µM] | SF-539 CNS 16.3% [30 µM] | UACC-257 melanoma 41.9% [30 µM] | HCT-15 colon 11.5% [30 µM] | HT29 colon 58.4% [30 µM] | SNB-75 CNS 26.5% [30 µM] | SNB-19 CNS 53.6% [30 µM] | U251 CNS 37.3% [30 µM] | PC-3 prostate 40.2% [30 µM] | LOX IMVI melanoma 20.1% [30 µM] | SK-MEL-28 melanoma 37.5% [30 µM]
active: K-562 leukemia 4.38% [30 µM] | MALME-3M melanoma 0.481% [30 µM] | MDA-MB-231 breast -5.94% [30 µM] | UACC-62 melanoma 9.8% [30 µM]

Nc1nc(N)c(-c2ccc(Cl)cc2)c(/C=C/c2ccc([N+](=O)[O-])cc2)n1
inactive: DU-145 prostate 87.2% | K-562 leukemia 19.4% | MDA-MB-231 breast 95.4% | RXF 393 renal 74.7% | SF-268 CNS 79.3% | SF-295 CNS 51.5% | SF-539 CNS 93.5% | UACC-257 melanoma 66.3% | M14 melanoma 63.6% | HCT-15 colon 66.3% | HT29 colon 63.8% | SNB-75 CNS 78.3% | SNB-19 CNS 75% | U251 CNS 82.9% | PC-3 prostate 32.4% | SK-MEL-5 melanoma 79.6% | UACC-62 melanoma 83.1% | LOX IMVI melanoma 60.6% | SK-MEL-28 melanoma 95.7%

COc1cc(-c2ncn(/C=C\c3nnco3)n2)cc(C(F)(F)F)c1
inactive: DU-145 prostate 18.4% | SF-268 CNS 10.9% | SF-295 CNS 53.6% | UACC-257 melanoma 53% | HCT-15 colon 17.6% | SNB-19 CNS 23.3% | U251 CNS 14.7% | PC-3 prostate 33.6% | UACC-62 melanoma 13.2%
active: K-562 leukemia 6.9% | MALME-3M melanoma 2.52% | RXF 393 renal -26.2% | SF-539 CNS 6.11% | SNB-75 CNS 4.47% | SK-MEL-5 melanoma -11.8% | LOX IMVI melanoma -27.3% | SK-MEL-28 melanoma 6.79%

NC(=S)N/N=C/C(=O)O
inactive: DU-145 prostate 106% | K-562 leukemia 32.7% | MDA-MB-231 breast 97.1% | RXF 393 renal 107% | SF-268 CNS 92.4% | SF-295 CNS 71.9% | SF-539 CNS 104% | UACC-257 melanoma 86.1% | M14 melanoma 93.9% | HCT-15 colon 93.7% | HT29 colon 80% | SNB-75 CNS 99.2% | SNB-19 CNS 108% | U251 CNS 102% | PC-3 prostate 70% | SK-MEL-5 melanoma 103% | UACC-62 melanoma 106% | LOX IMVI melanoma 93.3% | SK-MEL-28 melanoma 111%

COc1cc(NC(=O)c2cccc(-c3cc(=O)c4c(OC)c(OC)c(OC)cc4o3)c2)cc(OC)c1OC
inactive: DU-145 prostate 54.3% | K-562 leukemia 27.6% | MALME-3M melanoma 56.4% | RXF 393 renal 53.2% | SF-268 CNS 67.1% | SF-295 CNS 45% | SF-539 CNS 52.6% | UACC-257 melanoma 52.8% | HCT-15 colon 40.7% | HT29 colon 31.1% | SNB-75 CNS 74.7% | SNB-19 CNS 56.3% | U251 CNS 44.9% | PC-3 prostate 52.4% | UACC-62 melanoma 50.5% | LOX IMVI melanoma 24.4% | SK-MEL-28 melanoma 63.5%
active: SK-MEL-5 melanoma 8.34%
